Compounds with a hit are over-represented: about 12% of the library has one in this group of screens.
BAZ2B block: blocks human BAZ2B; AlphaScreen BAZ2B-H3K14Ac peptide displacement; Potency, µM (highest dose often 114 µM), hits mostly inhibitors; actives 4.4% (n = 360,000); further: nearly all actives have a fitted effect of over 60% in size
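AlphaScreen displacement: compounds (up to 110uM) incubated 30 min at room temperature with a preformed 50 nM BAZ2B/50 nM biotinylated H3K14Ac peptide complex in PBS pH 7.4 with Tween-20. Donor and acceptor beads at 10 ug/mL final added, 20 min light-protected before reading.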
JMJD2A Tudor inh: blocks the human JMJD2A Tudor domain; O75164; AlphaScreen JMJD2A-Tudor / H3K4me3 peptide binding; Potency, µM (top dose mostly 114 µM), hits mostly inhibitors; actives 4.4% (n = 390,000); further: nearly all actives have a fitted effect of over 50% in size
Sfp PPTase inh: inhibitors of Bacillus subtilis Sfp phosphopantetheinyl transferase | Biochemical Sfp PPTase activity, qHTS | actives 3.5% (n = 310,000) | Q9F4F7 | Potency, µM, actives largely listed as inhibitors;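 further: the enzyme is Sfp with the accession as filed and its product quenches rhodamine fluorescence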
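Fluorescence-quenching assay: 15 nM Sfp-PPTase preincubated 15 min at room temperature with compound, then 5 uM rhodamine-CoA and 12.5 uM BHQ-2-labelled YbbR peptide added. Fluorescence (ex 525/em 598 nm) read at start and after 30 min; difference gives rate.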
HP1b chromo inh: inhibitors of HP1-beta chromodomain binding to methylated histone tails. P83916. AlphaScreen HP1-beta / biotin-H3K9me3 peptide binding. Potency, µM (doses to about 114 µM), most hits filed as inhibitors. actives 0.56% (n = 390,000); further: nearly all actives have a fitted effect of over 70% in size
Target sequence (P83916 whole entry, looked up): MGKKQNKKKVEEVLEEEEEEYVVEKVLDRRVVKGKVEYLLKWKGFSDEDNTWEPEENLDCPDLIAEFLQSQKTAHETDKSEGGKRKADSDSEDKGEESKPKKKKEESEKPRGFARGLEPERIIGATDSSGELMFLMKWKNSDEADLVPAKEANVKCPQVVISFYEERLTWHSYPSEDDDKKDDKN
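Compound inhibition of the preformed complex between 50 nM HP1-beta and 50 nM biotinylated H3K9me3 peptide was read by AlphaScreen. Buffer was PBS pH 7.4 with 0.01% Tween-20. Incubations ran 30 min at room temperature, with 10 ug/mL donor/acceptor beads.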
TDP1 block: inhibitors of human tyrosyl-DNA phosphodiesterase TDP1; Q9NUW8; recombinant TDP1, AlphaScreen DNA substrate cleavage; Potency, µM (titrated, usually from 130 µM), most hits filed as inhibitors; actives 0.28% (n = 350,000); further: nearly all actives have a fitted effect of over 40% in size
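Recombinant E. coli-expressed Tdp1 (1 nM) preincubated with compound 15 min at RT, then 5'-biotin/3'-phosphotyrosine-FITC DNA substrate (15 nM) added for 5 min. AlphaScreen beads (10 ug/ml) added, 10 min RT; tyrosine-FITC cleavage read as signal loss.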
G9a inh: blocks human histone lysine methyltransferase G9a. Q96KQ7. G9a H3K9 monomethylation, AlphaScreen, 2 h. Potency, µM (doses to about 102 µM), most hits filed as inhibitors. actives 8.8% (n = 350,000); further: nearly all actives have a fitted effect of over 75% in size
Target sequence (Q96KQ7 913-1193 limits assumed): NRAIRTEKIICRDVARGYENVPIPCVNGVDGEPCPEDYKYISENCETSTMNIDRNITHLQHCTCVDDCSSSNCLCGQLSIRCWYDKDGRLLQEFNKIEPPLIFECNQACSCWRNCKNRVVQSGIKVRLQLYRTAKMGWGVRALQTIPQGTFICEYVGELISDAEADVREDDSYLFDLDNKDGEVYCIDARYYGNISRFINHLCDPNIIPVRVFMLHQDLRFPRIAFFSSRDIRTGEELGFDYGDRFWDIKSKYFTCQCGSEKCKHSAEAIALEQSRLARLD
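Using a bead-based AlphaScreen, monomethylated H3K9 product from 2 h room-temperature reactions (G9a 20 nM, peptide 500 nM, SAM 20 uM) was detected with 0.5 ug/mL rabbit anti-H3K9me1 antibody.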
Hits are given with their value; i = inactive; ? = inconclusive; nt = no result given; [ ] = remark or other dose. The call rests on the fitted dose curve; in most records, active means well fitted curve in the direction sought with a large enough effect; inconclusive means small, poorly fitted or top-dose-only effect, or another doubt; inactive means no such curve, though single readings can be large; an effect the other way counts as inactive or inconclusive.

SMILES	BAZ2B block	JMJD2A Tudor inh	Sfp PPTase inh	HP1b chromo inh	TDP1 block	G9a inh
O=C(c1ccccc1)c1ccc(NCCCn2ccnc2)c([N+](=O)[O-])c1	40µM	40µM	i	?	nt	i[2.33 µM]
Cc1c(Cl)cccc1NC(=O)Cn1c(-c2ccc(F)cc2)noc1=O	i	i	?	i	i	i
O=C(Cc1ccccc1F)Nc1nc(-c2ccc(F)c(F)c2)cs1	i	i	i	i	i	i
Clc1ccc2nc(CN3CCCc4ccccc43)cn2c1	50µM	50µM	i	i	i	?
Nc1c(N(Cc2ccco2)C(=O)c2ccccc2F)c(=O)[nH]c(=O)n1Cc1ccccc1	i	i	nt	i	i	i
CCCCC(C(=O)N/N=C/c1ccccn1)C(=O)N/N=C/c1ccccn1	i	i	35µM	i	i	?
CCCN1C(=O)C2(c3ccccc31)c1c(oc3ccc(F)cc3c1=O)C(=O)N2CCCOC(C)C (stereo not given)	i	i	nt	i	i	i
O=C(c1cc2ccccc2cc1O)N1CCN(c2ccccc2O)CC1	i	?	nt	i	i[0.505 µM]	45µM
Cc1ccc(/C=C/C(=O)Nc2cccnc2)o1	i	?	i	?	i	3.55µM
COc1ccc(/C=C2\SC(=S)N(CCCC(=O)Nc3ccc(O)cc3)C2=O)cc1	i	i[11.4 µM]	i	i	nt	i
CCCn1c(N)c(C(=O)CSc2nc3ncc(Cl)cc3[nH]2)c(=O)n(C)c1=O	i	i	nt	i	28.2µM	i[2.33 µM]
CC(=O)Nc1cccc(NC(=O)c2cc(-c3cccnc3)nc3ccc(Br)cc23)c1	i	i	i	i	i	i[0.501 µM]
COc1ccc(CCNC2=C(Cl)C(=O)N(CCc3ccccc3)C2=O)cc1OC	i	i	i	i	i	i
CNC(=S)NNC(=O)COc1ccc(C)c(C)c1	i	50µM	i	i	i	32µM
COc1ccc(Cl)cc1NC(=S)NCCc1ccc(F)cc1	i	i	i	i	i	i
CCOc1ccc2nc(COC(=O)c3cccc([N+](=O)[O-])c3)c(C(C)=O)[n+]([O-])c2c1	i	i	i	i	nt	i[12.7 µM]
COc1ccc(NC(=O)c2oc3ccc(S(=O)(=O)N(C)C4CCCCC4)cc3c2C)cc1Cl	i	i	nt	i	i	i
COC(=O)c1ccc(CN2CCN(Cc3ccc(C(=O)OC)o3)CC2)o1	nt	i	i	i	i	11µM
COc1ccc(/C=N/Nc2snc(SC)c2C#N)cc1OC	45µM	?	?	i	i	i[0.0925 µM]
CCN(CC(=O)NCc1ccc(F)cc1)Cc1cc(=O)n2ccsc2n1	i	i	i	i	i	45µM
Cc1ccc(C(=O)CSC2=C(C#N)C(c3ccco3)C3=C(CC(C)(C)CC3=O)N2)cc1 (stereo not given)	?	?	i	i	i	39.8µM
O=C(NNC(=S)NC(=O)c1cccnc1)c1ccccc1	i	?	i	i	i	28µM
CSc1nc(=S)c2[nH]c(=S)[nH]c2[nH]1	79µM	25µM	2.5µM	20µM	i	0.63µM
Cc1ccn2cc(-c3ccc(C)c(NS(=O)(=O)c4ccc(Cl)cc4)c3)nc2c1	i	i	nt	i	i	i
Cc1nc2ccccn2c1/C(O)=C1\C(=O)C(=O)N(CCN2CCOCC2)C1c1ccncc1 (stereo not given)	?	25.1µM	i	i	i	?
SMILES	BAZ2B block	JMJD2A Tudor inh	Sfp PPTase inh	HP1b chromo inh	TDP1 block	G9a inh
CC(C)(C)OC(=O)N1CCC(c2c(C(=O)NCc3ccco3)cnn2-c2ccc(F)cc2F)CC1	i	i	nt	i	i	i
Cc1cnc(NC(=O)CSc2ccccc2)s1	i	i	i	i	i	i
NS(=O)(=O)c1ccc(Sc2nc3ccccc3s2)c([N+](=O)[O-])c1	i	?	i	i	nt	45µM
CCOC(=O)/C=C1/SCC(=O)N1CC(=O)Nc1ccccc1OC(F)F	nt	i	nt	i	nt	nt
CCOc1ccc2nc(/N=C/c3c(C)[nH]n(-c4ccc(C)cc4)c3=O)sc2c1	?	i	i	i	i	?
CCCCNC(=O)CCSc1nc(-c2ccc3c(c2)OCO3)cc(C(F)(F)F)n1	i	i	nt	i	i	i
Cc1cc(C)c(S(=O)(=O)N2CCN(c3ccccn3)CC2)c(C)c1	i	i	nt	i	i	i[0.501 µM]
COc1cccc(Nc2n[nH]c(=S)s2)c1	?	3.2µM	50µM	?	i	1.4µM
